A number with no mark means an inactive call.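 Rule for the calls: active = at least 20% inhibition of 6-phosphogluconate dehydrogenase activity; inactive = the rest.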 Where a SMILES comes first, the peptide text is derived from it.
molecular target: 6-phosphogluconate dehydrogenase, decarboxylating (Homo sapiens) (UniProt P52209); test: inhibition of human phosphogluconate dehydrogenase – biochemical, recombinant enzyme, NADPH absorbance, primary screen (AID 1159550); conditions: recombinant 6PGD, NADPH absorbance 341 nm; at 10 µM; stronger effect = higher value
Sequence (P52209 whole entry, looked up): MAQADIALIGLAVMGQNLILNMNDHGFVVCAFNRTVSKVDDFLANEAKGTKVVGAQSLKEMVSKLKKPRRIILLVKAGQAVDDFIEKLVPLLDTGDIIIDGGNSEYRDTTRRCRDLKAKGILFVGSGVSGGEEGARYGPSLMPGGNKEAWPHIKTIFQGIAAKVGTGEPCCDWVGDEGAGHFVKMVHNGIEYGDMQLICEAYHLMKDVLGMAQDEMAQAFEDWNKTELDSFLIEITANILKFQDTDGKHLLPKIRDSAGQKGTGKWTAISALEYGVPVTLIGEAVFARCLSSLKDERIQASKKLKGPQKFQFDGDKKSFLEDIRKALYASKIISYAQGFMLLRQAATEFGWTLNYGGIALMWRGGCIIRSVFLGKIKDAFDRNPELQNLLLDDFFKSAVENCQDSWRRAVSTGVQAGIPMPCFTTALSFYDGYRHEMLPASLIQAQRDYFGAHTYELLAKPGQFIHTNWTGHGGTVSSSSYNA

Q: Which inhibition does the source give for `CC(=O)NC(Cc1c[nH]c2ccccc12)C(N)=O` (stereo not drawn) here?
A: The inhibition was -11.6%.

Q: Which inhibition does the source give for `CC(=O)O[C@H]1CC[C@]2(C)C(C[C@@H](OC(C)=O)[C@]3(C)C4=CC(=O)OC(c5ccoc5)[C@@]4(C)CCC23)C1(C)C` (stereo partly drawn) here?
A: The inhibition was 5.97%.

Q: `Oc1ccc2c(c1)OC[C@H]1c3cc4c(cc3O[C@@H]21)OCO4` was tested. Which inhibition did it give?
A: The inhibition was -3%.

Q: How did the inhibition turn out when `O=c1c(O)cccc2c([C@H]3Oc4cc(O)cc(O)c4C[C@H]3O)cc(O)c(O)c12` was run?
A: The inhibition was 3.21%.

Q: With `COc1ccc(-c2coc3cc(O)ccc3c2=O)c(OC)c1O` as the compound, how does the inhibition read?
A: The inhibition was 1.46%.

Q: `C=C1C(CCl)(CCl)C2(Cl)C(Cl)C(Cl)C1(Cl)C2(Cl)Cl` (stereo not drawn) was tested. Which inhibition did it give?
A: Its inhibition is -11.7%.

Q: Which inhibition does the source give for `O=C1C=CC2=C3c4cc(O)c(O)cc4CC3(O)COC2=C1` (stereo not drawn) here?
A: The inhibition was 4.16%.

Q: `CC(=O)O[C@@H]1CC2C(C)(C)CCC(=O)[C@]2(C)C2CC[C@@]3(C)[C@H](c4ccoc4)OC(=O)C4OC43[C@@]21C` (stereo partly drawn) was tested. Which inhibition did it give?
A: The inhibition was -0.737%.

Q: Which inhibition does the source give for `CC(=O)c1ccc(O)c(CC=C(C)C)c1` here?
A: The inhibition was 18.5%.

Q: For `CC=C(C)C(=O)OC1C(OC(C)=O)[C@]2(CO)C(O)C[C@]3(C)C(=CCC4[C@@]5(C)CCC(OC6OC(C(=O)O)C(OC7OC(CO)C(O)C(O)C7O)C(O)C6OC6OC(CO)C(O)C(O)C6O)[C@](C)(CO)C5CC[C@]43C)C2CC1(C)C` (stereo partly drawn), which inhibition is on record?
A: The inhibition was 10.9%.

Q: Which inhibition does the source give for `CN[C@H]1[C@@H](O[C@@H]2[C@@H](O[C@H]3[C@H](O)[C@@H](O)[C@H](N=C(N)N)[C@@H](O)[C@@H]3N=C(N)N)O[C@H](C)[C@@]2(O)C=O)O[C@H](CO)[C@@H](O)[C@@H]1O` here?
A: Its inhibition is 6.7%.

Q: Which inhibition does the source give for `C1CCN2CC3CC(CN4CCCCC34)C2C1` (stereo not drawn) here?
A: Its inhibition is 12.3%.

Q: For `Cc1cc(=O)c2c(O)c3c(cc2o1)OC(C)(C)CC3`, which inhibition is on record?
A: The inhibition was 3.81%.

Q: For `COc1c(C(=O)O)ccc2c1CCC(C)(C)O2`, which inhibition is on record?
A: The inhibition was 17.1%.

Q: Which inhibition does the source give for `O=C(O)[C@H]1CCCNC1` here?
A: The inhibition was 2.88%.

Q: Which inhibition does the source give for `C=CCCCCCCCCCCC/C=C/C(O)COC(C)=O` (stereo not drawn) here?
A: The inhibition was -11.7%.

Q: How did the inhibition turn out when `CC(C)C1COc2cc3oc(=O)ccc3cc2O1` (stereo not drawn) was run?
A: Its inhibition is 3.83%.

Q: `CO[C@H]1C[C@H](O[C@H]2[C@H](C)[C@@H](O[C@@H]3O[C@H](C)C[C@H](N(C)C)[C@H]3OC(C)=O)[C@@H](C)C[C@@]3(CO3)C(=O)[C@H](C)[C@H](OC(C)=O)[C@@H](C)[C@@H](C)OC(=O)[C@@H]2C)O[C@@H](C)[C@@H]1OC(C)=O` was tested. Which inhibition did it give?
A: The inhibition was -13%.

Q: Which inhibition does the source give for `CC(=O)OC1CCC2(C)C(CCC3(C)C2CC=C2C4CC(C)(C)CCC4(C)CCC23C)C1(C)C` (stereo not drawn) here?
A: Its inhibition is 3.75%.

Q: With `CC(=O)O[C@@H]1CC2C(C)(C)C(=O)[C@@H]3O[C@@H]3[C@]2(C)C2CC[C@]3(C)C(=CC(=O)O[C@H]3c3ccoc3)[C@@]21C` (stereo partly drawn) as the compound, how does the inhibition read?
A: The inhibition was 0.52%.

Q: `CC[C@@H](/C=C/[C@@H](C)[C@H]1CC[C@H]2[C@@H]3CC=C4C[C@@H](O)CC[C@]4(C)[C@H]3CC[C@]12C)C(C)C` was tested. Which inhibition did it give?
A: The inhibition was 15.3%.

Q: How did the inhibition turn out when `COC1=CC(=O)C(O)=C/C1=C/C=C/c1ccccc1` was run?
A: The inhibition was 4.47%.

Q: `CC(C)c1c(O)ccc2c1CCC1C(C)(CO)CCCC21C` (stereo not drawn) was tested. Which inhibition did it give?
A: Its inhibition is -0.0186%.

Q: With `Nc1ncnc2c1ncn2C1CC(O)C(CO)O1` (stereo not drawn) as the compound, how does the inhibition read?
A: Its inhibition is 2.59%.

Q: For `COc1cc(O)cc(/C=C/c2ccccc2)c1`, which inhibition is on record?
A: The inhibition was 10.9%.

Q: Which inhibition does the source give for `NCCCC[C@H](N)C(=O)N[C@@H](Cc1ccccc1)C(=O)N[C@@H](Cc1ccc(O)cc1)C(=O)O` (H-Lys-Phe-Tyr-OH) here?
A: Its inhibition is 6.75%.

Q: How did the inhibition turn out when `CC1(C)C(=O)C2OC2C2(C)C1CC(=O)C1(C)C2CCC2(C)C(c3ccoc3)OC(=O)C3OC321` (stereo not drawn) was run?
A: The inhibition was 2.22%.

Q: Which inhibition does the source give for `CC(=O)O[C@H]1CC[C@]2(C)C(C[C@H](OC(C)=O)[C@]3(C)C4=CC(=O)O[C@H](c5ccoc5)[C@@]4(C)CCC23)C1(C)C` (stereo partly drawn) here?
A: The inhibition was -15.5%.

Q: With `CC(=O)OC1CC[C@@]2(C)C(CC[C@H]3[C@@H]4CC=C(C(C)=O)[C@@]4(C)C(=O)C[C@@H]32)C1` (stereo partly drawn) as the compound, how does the inhibition read?
A: Its inhibition is 4.79%.

Q: With `NCCCC(N)CC(=O)NCC1NC(=O)C(CO)NC(=O)C(N)CNC(=O)C(C2CCNC(N)=N2)NC(=O)/C(=C/NC(N)=O)NC1=O` (stereo not drawn) as the compound, how does the inhibition read?
A: The inhibition was -0.986%.

Q: Which inhibition does the source give for `C=C[C@@H]1CN2CC[C@@H]1C[C@@H]2[C@@H](O)c1ccnc2ccc(OC)cc12` here?
A: Its inhibition is 8.78%.

Q: `O=C(O)C(O)C(O)C(=O)O` (stereo not drawn) was tested. Which inhibition did it give?
A: Its inhibition is 6.59%.

Q: With `CC[C@H](C(=O)[C@@H](C)[C@@H](O)[C@H](C)[C@@H]1O[C@@H]([C@@H](CC)C(=O)O)[C@@H](C)C[C@@H]1C)[C@H]1O[C@]2(C=C[C@@H](O)[C@]3(CC[C@@](C)([C@H]4CC[C@](O)(CC)[C@H](C)O4)O3)O2)[C@H](C)C[C@@H]1C` as the compound, how does the inhibition read?
A: The inhibition was -15.5%.

— PubChem BioAssay
